# From PubChem
# Giardia FBPA inh – inhibitors of Giardia lamblia fructose-1,6-bisphosphate aldolase; AID 2451; purified Giardia FBPA; Potency, µM (titrated, usually from 59.6 µM), inactives show top-dose activity, negative = inhibition, most hits filed as inhibitors; A8B2U2; hit rate 0.71% among 290,000; also: % is scaled to controls: 0 for no effect and ±100 for the full control effect; nearly all actives have a fitted effect of over 55% in size
# Target sequence (A8B2U2 whole entry, looked up): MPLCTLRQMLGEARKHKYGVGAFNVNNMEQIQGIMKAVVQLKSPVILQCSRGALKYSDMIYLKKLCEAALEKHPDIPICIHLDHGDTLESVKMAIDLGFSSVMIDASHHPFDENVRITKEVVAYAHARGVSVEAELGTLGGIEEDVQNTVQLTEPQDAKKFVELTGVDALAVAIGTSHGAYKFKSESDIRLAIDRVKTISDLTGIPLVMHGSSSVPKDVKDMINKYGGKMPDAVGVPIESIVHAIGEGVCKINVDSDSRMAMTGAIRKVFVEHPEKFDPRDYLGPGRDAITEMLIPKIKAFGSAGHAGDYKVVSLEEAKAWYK
#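 40 nM FBPA preincubated 10 min at RT with compound (up to 57.5 uM final), then substrate plus GAPDH/TPI/NAD/arsenate coupling and diaphorase/resazurin added. Fluorescence read after 20 min at RT, 525/598 nm.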
# NS1 function inh – inhibitors of influenza NS1 protein function. hit rate 0.4% among 270,000. Potency, µM (top dose mostly 46.1 µM), without a hit: top-dose activity, positive = more growth; calls by dose curve; also: actives are rising curves; nearly all actives have a fitted effect of over 50% in size
#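 Growth recovery, yeast-based: influenza A NS1 expressed in S. cerevisiae causes slow growth, and suppressors are detected by OD600. The parent strain without NS1 is used as positive control.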
# AMA1-RON2 inh – AMA1-RON2 (P. falciparum) interaction inhibition; AlphaScreen AMA1-biotinylated RON2 peptide binding; Potency, µM (highest dose often 58.2 µM), inactives show top-dose activity change, negative = inhibition, most hits filed as inhibitors; hit rate 0.2% among 360,000; AID 720542;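 also: 0% = vehicle wells and -100% = peptide control; nearly all actives have a fitted effect of over 45% in size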
#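 AMA1 (3D7) with his tag at 25 nM final met compounds first, then biotinylated RON2 peptide at 25 nM; detection used donor plus acceptor beads, 10 µg/mL apiece, read by AlphaScreen after 30 min at room temperature.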
# Tb PYK inh – inhibitors of Trypanosoma brucei pyruvate kinase. Potency, µM (top dose mostly 76.8 µM), for inactives: at the top dose activity, negative = inhibition, actives largely listed as inhibitors. hit rate 0.12% among 410,000. AID 624173. Q57TT1. TbPYK enzyme, Kinase-Glo Plus ATP luminescence, 45 min; also: % is scaled to controls: 0 for no effect and ±100 for the full control effect; nearly all actives have a fitted effect of over 50% in size
#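 Enzyme and substrate buffer are dispensed first and compound is pin-transferred. ADP at 130 uM final then starts the reaction, which runs 45 min at room temperature. Detection reagent is added for 10 min before luminescence is imaged.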
# LmPK inh – inhibitors of Leishmania mexicana pyruvate kinase. Q27686. purified LmPK, Kinase-Glo ATP luminescence, 1 h. Potency, µM (doses to about 57.5 µM), without a hit: top-dose activity change, negative = inhibition, actives largely listed as inhibitors. hit rate 0.37% among 290,000. AID 1721; also: % is scaled to controls: 0 for no effect and ±100 for the full control effect
#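 Purified LmPK (0.1 nM) with 0.5 mM PEP and 0.1 mM ADP in imidazole buffer pH 7.2 with MgCl2/KCl, 1 h at room temperature. ATP formed was read by luciferase luminescence and normalized to no-enzyme and uninhibited controls.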
# Numbers without * were called inactive; ? = inconclusive; . = not tested or not shown; ! = repeats disagree; [ ] = another dose, or the depositor's remark. An excerpt weighted towards active compounds, which were near 1.2% of everything screened. Unless noted, calls follow the shape of the dose curve; as a rule, active = well fitted curve in the direction sought with a large enough effect; inconclusive = small, poorly fitted or top-dose-only effect, or another doubt; inactive = no such curve, though single readings can be large; an effect the other way counts as inactive or inconclusive. Potency is read from the fitted curve at half-maximal effect.
SMILES,Giardia FBPA inh,NS1 function inh,AMA1-RON2 inh,Tb PYK inh,LmPK inh
O=c1cc(-c2ccccc2O)oc2c(O)c(O)ccc12,6.3µM*,.,.,.,.
CCCCc1ccc(-n2c(Cc3cccs3)n[nH]c2=S)cc1,8%,11%,55%,7.9µM*,-6%
CCC1(C)Cc2c(sc3nc(SCC(=O)O)[nH]c(=O)c23)CO1 (stereo unspecified),3%,10%,-3%,?,18µM*
COc1ccc(NC(=O)CSc2oc(-c3ccc(C)cc3)nc2S(=O)(=O)c2ccc(C)cc2)c(OC)c1,.,.,.,-7%,.
CC[C@H](NC(C)C)[C@H](O)c1ccc(O)c(O)c1,3.5µM*,.,.,0%,.
CC(=O)Nc1ccc(-c2cc(NC(C)=O)n(-c3ccccc3)n2)cc1,2%,-2%,9%,0%,-1%
CCN1C(=O)/C(=C2/C=Cc3cc(C)ccc3N2CC)N(C)C1=S,-21%,-15%,-23%,?,14µM*
Fc1ccc(-n2c(-c3ccc4c(c3)OCO4)n[nH]c2=S)cc1Cl,9%,12%,90%,4µM*,14µM*
CCCCC(=O)O[C@]1(C(=O)CO)CCC2C3CCC4=CC(=O)CCC4(C)C3C(O)CC21C (stereo partly specified),.,.,.,-3%,.
CCC1(O)CC2CN(CCc3c([nH]c4ccccc34)[C@@](C(=O)OC)(c3cc4c(cc3OC)N(C=O)[C@H]3[C@](O)(C(=O)OC)[C@H](OC(C)=O)[C@]5(CC)C=CCN6CC[C@]43[C@@H]65)C2)C1 (stereo partly specified),.,.,.,-7%,.
Cc1nc(NCc2ccccc2)c2nc(-c3ccccc3)n(CC3CCN(C)CC3)c2n1,4%,.,.,.,.
N/C(=N\N=C\c1ccc2c(c1)OCO2)c1nonc1N,1%,7%,5%,-17%,11µM*
CN(C1=C(NC(=O)c2ccc(Cl)cc2)C(=O)c2ccccc2C1=O)c1ccccc1,?,27%,10µM*,-14%,-25%
CCCCCc1cc(=O)oc2c(C(CCN3CCN(c4ccccc4)CC3)c3ccc(N(C)C)cc3)c(OC)cc(OC)c12 (stereo unspecified),4%,8%,11µM*,-4%,3%
O=C(N/N=C/c1ccccn1)c1ccncc1,-6%,-2%,69%,3%,-1%
Cc1cccc(/C(N)=N/OC(=O)c2ccco2)c1,5%,-116%,10%,-15%,16µM*
CC(CC(=O)O)(CC(=O)O)C(=O)O,.,-2%,.,.,.
CC[n+]1ccc(/C=C/c2ccc(N(C)C)cc2)c2ccccc21,-14%,-70%,28µM*,?,16µM*
Cc1ccc(-c2nc(-c3ccccn3)no2)cc1Cl,-18%,-112%,17%,-27%,14µM*
CCOc1ccc(Br)cc1CNc1ccc2c(c1)OCCO2,-23%,-2%,32µM*,-22%,2%
O=C(/C=C/c1ccc(I)cc1)c1ccc(B(O)O)cc1,1%,.,.,.,.
CC1=C/C(=N\N=C2\NC(=O)C(CC(=O)Nc3ccccc3)S2)CC(C)(C)C1 (stereo unspecified),2%,10%,113%,-3%,1%
COc1cc2c(CCNC(C)=O)c[nH]c2cc1O,?,26%,4.5µM*,0%,.
CC(C)(C)NC(=O)c1nc2ccccc2s1,-6%,-7%,0%,-7%,6%
CN=c1scc(C)n1/N=C/c1ccc2c(c1)OCO2,-1%,-4%,?,2%,16µM*
SMILES,Giardia FBPA inh,NS1 function inh,AMA1-RON2 inh,Tb PYK inh,LmPK inh
CCc1nc2cccnc2n1-c1ccc(CC(=O)Nc2ccc(C)cc2)cc1,.,.,.,1%[15.4 µM],.
CCOc1cc2sc(N3CCC(C(=O)Nc4ccc(C)cc4)CC3)nc2cc1Br,.,.,.,-18%,.
[O-]/C(=C(\C(=S)Nc1cccc2ccccc12)[n+]1ccccc1)c1ccc(OC(F)F)cc1,22µM*,.,-16%,0%,18%
COc1ccc2c(c1OC)C(=O)OC2Nc1nc(-c2cc3ccccc3oc2=O)cs1 (stereo unspecified),2%,-11%,1%,-20%,22µM*
CC[N+]1(C)[C@@H]2CC[C@H]1CC(OC(=O)[C@H]1CC[C@@](C(=O)OC3C[C@H]4CC[C@@H](C3)[N+]4(C)CC)(c3ccccc3)c3ccccc31)C2 (stereo partly specified),3%[21.7 µM],.,.,.,.
CCOC(=O)c1ccc(N2C(=O)C=CC2=O)cc1,?,-138%,1%,32µM*,-12%
O=c1cc(-c2ccccc2)oc2c(O)c(O)ccc12,7.9µM*,.,.,.,.
COc1ccccc1N1C(=O)C=C(Sc2nc(C)cc(C)n2)C1=O,-22%,11%,42%,5µM*,?
Oc1ccc2ccccc2c1C=Nc1ccccc1Br,7%,9%,-2%,-14%,-2%
O=c1ncccn1[C@@H]1O[C@H](CO)[C@@H](O)[C@H]1O,0%,.,.,.,.
O=C(/C=C/Nc1ccc(F)cc1)c1cccs1,.,.,-4%,-14%,.
COc1ccc2nc(-c3ccccc3)[nH]c2c1,?,-44%,4%,-22%,16µM*
c1ccc(-c2ccc(-c3ccccn3)nn2)nc1,?,-115%,.,.,14µM*
CC(C)(C)C1CCc2c(sc3nc(-c4cc5cc(Br)ccc5oc4=O)[nH]c(=O)c23)C1 (stereo unspecified),.,.,.,-2%,.
O=C(NC(=S)Nc1ccccc1N1CCCC1)c1ccco1,14µM*,16%,-11%,-12%,-2%
Oc1ccc2ccccc2c1/C=N/c1nccs1,.,-7%,-9%,1%,-2%
Cc1ncc(CO)c(/C=N/NC(=O)c2cc(Br)ccc2O)c1O,19%,-4%,4µM*,-4%,4%
Cc1ccc(-c2nnc(Nc3ccc(O)cc3)c3ccccc23)cc1S(=O)(=O)N1CCN(C)CC1,.,.,.,-5%,.
CCN1/C(=C/c2ccc3cc(C)cc(C)c3[n+]2CC)Sc2cc(C)ccc21,-1%,.,?,-16%,-10%
CCNC(=O)[C@@H]1CCCN1C(=O)[C@H](CCCN=C(N)N)NC(=O)[C@H](CC(C)C)NC(=O)[C@@H](Cc1c[nH]c2ccccc12)NC(=O)[C@H](Cc1ccc(O)cc1)NC(=O)[C@H](CO)NC(=O)[C@H](Cc1c[nH]c2ccccc12)NC(=O)[C@H](Cc1cnc[nH]1)NC(=O)[C@@H]1CCC(=O)N1,.,.,.,-1%,.
S=c1[nH]nc(Cc2cccs2)n1-c1ccccc1,.,12%,26%,8.9µM*,?
Cc1nc(C)c(C(=O)C2=C(O)C(=O)N(CCN(C)C)C2c2cccs2)s1 (stereo unspecified),-6%,6%,14%,-7%,-3%
CN(C)c1ccc(/C=N/NC(=O)c2ccnn2C)cc1,-1%,-7%,5%,?,8.9µM*
NC(=O)c1ccccc1N/C=C/C(=O)c1ccc(Cl)cc1Cl,2%,-10%,-2%,-14%,16µM*
